Assay [1] relates to Jurkat. Put plainly: mean cell size (FSC-A) relative to DMSO control (fraction of control); higher = larger cells. The settings on record: 48 h. In outline:
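Jurkat cells seeded at 600 cells/µl were incubated 1 h, then exposed for 48h to the Enzo Screen-Well FDA Approved Drug Library v2.0 at 25µM in 0.9% (v/v) final DMSO. Drugs that cut counts below 20% of controls were diluted 10-fold and retested, down to 25nM. Cell count and mean cell size (forward scatter area) were read on an Accuri C6 flow cytometer, relative to solvent-only controls. Plates held 6-12 controls; values are means of 3 biological replicates.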

For assay [2], the system named is Jurkat. Put plainly: cell count relative to DMSO control (fraction of control); higher = more cells (less growth inhibition). The conditions noted are these: 48 h.

Structures can show the parent of a compound that is named as a salt. ± gives the standard deviation.

As to `CO[C@H]1C[C@@H]2CC[C@@H](C)[C@@](O)(O2)C(=O)C(=O)N2CCCC[C@H]2C(=O)O[C@H]([C@H](C)C[C@@H]2CC[C@@H](O)[C@H](OC)C2)CC(=O)[C@H](C)/C=C(\C)[C@@H](O)[C@@H](OC)C(=O)[C@H](C)C[C@H](C)/C=C/C=C/C=C/1C` [Sirolimus (Rapamycin)] (concentration: 2.5 µM), in assay [1], the mean cell size is 0.7581 ± 0.0033. The cell count in assay [2] came to 0.626 ± 0.074.
In the same order, the values of `CC(C)NCC(O)COc1cccc2ccccc12` (configuration not stated) [Propranolol·HCl] (concentration: 25 µM) are 1.04 ± 0.061 and 0.633 ± 0.015.
As to `Cc1[nH]cnc1CN1CCc2c(c3ccccc3n2C)C1=O` [Alosetron·HCl] (concentration: 25 µM), in assay [1], the mean cell size was found to be 0.954 ± 0.059. Further, the cell count in assay [2] is 0.592 ± 0.12.
As to `C=C[C@H]1CN2CC[C@H]1C[C@H]2[C@H](O)c1ccnc2ccc(OC)cc12` [Quinine·HCl·H2O] (concentration: 25 µM), the mean cell size in assay [1] stood at 1.06 ± 0.055. The cell count in assay [2] stood at 0.637 ± 0.18.
For the molecule `CC(=O)Oc1ccccc1C(=O)O` [Aspirin (Acetylsalicylic Acid)] (concentration: 25 µM), the mean cell size in assay [1] amounted to 0.9355 ± 0.0074. In assay [2], this molecule yielded a cell count of 0.97 ± 0.082.
Molecule `CCN(CC)CCCC(C)Nc1ccnc2cc(Cl)ccc12` (configuration not stated) [Chloroquine Diphosphate] (concentration: 25 µM) showed a mean cell size in assay [1] of 0.947 ± 0.025. The cell count in assay [2] was found to be 1.03 ± 0.099.
In assay [1], `CC(=O)NCCCS(=O)(=O)O` [Acamprosate] (concentration: 25 µM) registered a mean cell size of 1.05 ± 0.062. In addition, in assay [2], the cell count was determined as 0.933 ± 0.097.
For the molecule `CC(C)(S)[C@@H](N)C(=O)O` [Penicillamine (D-Penicillamine)] (concentration: 25 µM), the mean cell size in assay [1] stood at 0.954 ± 0.042. The molecule further registered a cell count in assay [2] of 0.796 ± 0.074.
On the same counts, the results for `CCCNC(=O)NS(=O)(=O)c1ccc(Cl)cc1` [Chlorpropamide] (concentration: 25 µM) are 1.04 ± 0.021 and 1.02 ± 0.048.
In the same order, the values of `CCCCN1CCCCC1C(=O)Nc1c(C)cccc1C` (configuration not stated) [Bupivacaine·HCl] (concentration: 25 µM) are 0.982 ± 0.02 and 0.656 ± 0.097.
In assay [1], `O=C1C(=O)c2ccccc2C(O)=C1C1CCC(c2ccc(Cl)cc2)CC1` (configuration not stated) [Atovaquone] (concentration: 25 µM) came in with a mean cell size of 0.91 ± 0.015. This molecule registered a cell count in assay [2] of 0.462 ± 0.039.
On to `CC(S)C(=O)NCC(=O)O` (configuration not stated) [Tiopronin] (concentration: 25 µM), for which the mean cell size in assay [1] came to 0.956 ± 0.016. Further, in assay [2], the cell count amounted to 0.864 ± 0.17.
In assay [1], `CCc1nc(N)nc(N)c1-c1ccc(Cl)cc1` [Pyrimethamine] (concentration: 25 µM) displayed a mean cell size of 0.959 ± 0.018. Also, the cell count in assay [2] came to 0.2 ± 0.033.
Regarding `CC(C)Nc1cccnc1N1CCN(C(=O)c2cc3cc(NS(C)(=O)=O)ccc3[nH]2)CC1` [Delavirdine Mesylate] (concentration: 25 µM), the mean cell size in assay [1] turned out to be 0.942 ± 0.036. In assay [2], this molecule gave a cell count of 0.887 ± 0.099.
For the molecule `COc1ccc2[nH]c([S@@+]([O-])Cc3ncc(C)c(OC)c3C)nc2c1` [Esomeprazole Potassium] (concentration: 25 µM), the mean cell size in assay [1] was found to be 0.98 ± 0.027. Also, in assay [2], the cell count is 0.868 ± 0.081.
Consider `CCc1ccc(CCOc2ccc(CC3SC(=O)NC3=O)cc2)nc1` (configuration not stated) [Pioglitazone·HCl] (concentration: 25 µM), for which the mean cell size in assay [1] worked out at 0.966 ± 0.039. In assay [2], this molecule gave a cell count of 0.906 ± 0.16.
On the same counts, the results for `O=C1[C@H](CC[C@H](O)c2ccc(F)cc2)[C@@H](c2ccc(O)cc2)N1c1ccc(F)cc1` [Ezetimibe] (concentration: 25 µM) are 1.03 ± 0.022 and 0.639 ± 0.061.
In assay [1], `CCN(CC)CCNC(=O)c1c(C)[nH]c(/C=C2\C(=O)Nc3ccc(F)cc32)c1C` [Sunitinib Malate] (concentration: 250 nM) had a mean cell size of 0.906 ± 0.031. For the same molecule, the cell count in assay [2] is 0.861 ± 0.089.
On the same counts, the results for `Nc1ccn([C@H]2CC[C@@H](CO)O2)c(=O)n1` [Zalcitabine (2',3'-Dideoxycytidine)] (concentration: 25 µM) are 1.31 ± 0.061 and 0.336 ± 0.073.
On the same counts, the results for `O=C(O)C1(C(=O)O)CCC1.[NH2-].[NH2-].[Pt+2]` [Carboplatin] (concentration: 25 µM) are 1.08 ± 0.016 and 0.51 ± 0.029.
`C[N+](C)(C)CC(=O)O` [Betaine] (concentration: 25 µM) registered a mean cell size in assay [1] of 0.945 ± 0.047. The molecule also yielded a cell count in assay [2] of 0.449 ± 0.066.
In the same order, the values of `CNC[C@H](O)c1cccc(O)c1` [Phenylephrine] (concentration: 25 µM) are 0.999 ± 0.036 and 0.873 ± 0.15.
On the same counts, the results for `C[C@@H]1C[C@H]2[C@@H]3CCC4=CC(=O)C=C[C@]4(C)[C@@]3(F)[C@@H](O)C[C@]2(C)[C@H]1C(=O)CO` [Desoximetasone] (concentration: 25 µM) are 0.949 ± 0.035 and 0.764 ± 0.02.
On to `CN(C)CCC=C1c2ccccc2C=Cc2ccccc21` [Cyclobenzaprine·HCl] (concentration: 25 µM), for which the mean cell size in assay [1] stood at 1 ± 0.041. This molecule registered a cell count in assay [2] of 0.631 ± 0.094.
On the same counts, the results for `CC(C)[C@H](N)C(=O)OCCOCn1cnc2c(=O)nc(N)[nH]c21` [Valacyclovir·HCl] (concentration: 25 µM) are 0.987 ± 0.03 and 0.332 ± 0.065.
On the same counts, the results for `CC1(C)O[C@@H]2C[C@H]3[C@@H]4CCC5=CC(=O)C=C[C@]5(C)[C@@]4(F)[C@@H](O)C[C@]3(C)[C@]2(C(=O)CO)O1` [Triamcinolone Acetonide] (concentration: 25 µM) are 0.997 ± 0.039 and 0.789 ± 0.084.

(Values after the supplement of paper PMC4709259.)
